Source: PubChem BioAssay (NCI)
About 79,000 compounds went through this panel and 15% of them were active in at least one assay; those are over-represented in the sample as a whole. A number with no mark means an inactive call. Activity calls are given as the source filed them. No stated cut-off is given here; in the data, active means growth inhibition above about 70%; inactive means the rest.

Tests used:
[1] = NCI Yeast Anticancer Drug Screen. Data for the sgs1 mgt1 strain (AID 161);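 further: 0% = growth of cultures given vehicle only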; settings: S. cerevisiae sgs1 mgt1 strain, hits give high values
Summary of the method: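 Inhibition of yeast growth, normalised to vehicle-treated controls, is reported for a strain bearing genetic alterations in DNA damage repair.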

[2] = NCI Yeast Anticancer Drug Screen. Data for the CLN2oe strain (AID 163);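 further: 0% = growth of vehicle-only control cultures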; settings: S. cerevisiae CLN2oe strain, hits give high values
Summary of the method: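 Inhibition relative to vehicle-treated yeast is reported. Cells: strain with genetic alteration in cell-cycle control, grown with compound.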

[3] = NCI Yeast Anticancer Drug Screen. Data for the cln2 rad14 strain (AID 165);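 further: 0% = growth equal to vehicle treated cultures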; settings: S. cerevisiae cln2 rad14 strain, hits give high values
Summary of the method: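 Each compound was tested on cln2 rad14 yeast. Inhibition of growth was calculated against vehicle-exposed controls.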

[4] = NCI Yeast Anticancer Drug Screen. Data for the bub3 strain (AID 167); settings: S. cerevisiae bub3 mutant strain, hits give high values
Summary of the method: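 Part of a panel of yeast mutants defective in DNA damage repair or cell cycle regulation. Each strain is grown with compound, and inhibition is calculated relative to solvent-treated cultures.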

[5] = NCI Yeast Anticancer Drug Screen. Data for the wt2 strain (AID 169);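 further: 0% = growth of vehicle-treated yeast cultures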; settings: S. cerevisiae wt2 strain growth inhibition, hits give high values
Summary of the method: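 Inhibition of yeast growth was determined after compound treatment, normalised to controls receiving only vehicle.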

[6] = NCI Yeast Anticancer Drug Screen. Data for the mlh1 strain (AID 171);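 further: 0% = growth of vehicle-treated control cultures of the same strain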; settings: S. cerevisiae mlh1 strain growth inhibition, hits give high values
Summary of the method: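 Vehicle-normalised growth inhibition of a repair- or checkpoint-altered yeast strain following compound treatment.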

[7] = NCI Yeast Anticancer Drug Screen. Data for the sgs1 strain (AID 173);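 further: 0% = growth of vehicle-only control cultures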; settings: S. cerevisiae sgs1 mutant, hits give high values
Summary of the method: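 Screen format: yeast with repair or checkpoint alterations, compound exposure, growth read relative to vehicle.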

[8] = NCI Yeast Anticancer Drug Screen. Data for the mlh1 rad18 strain (AID 175); settings: S. cerevisiae mlh1 rad18 strain growth inhibition, hits give high values
Summary of the method: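 Vehicle-treated cultures served as the reference for growth inhibition in a yeast strain carrying DNA damage repair alterations exposed to each compound.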

[9] = NCI Yeast Anticancer Drug Screen. Data for the rad18 strain (AID 177); settings: S. cerevisiae rad18 mutant growth inhibition, hits give high values
Summary of the method: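 Test articles were incubated with altered yeast defective in DNA damage repair. Results are given as inhibition of growth versus vehicle.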

[10] = NCI Yeast Anticancer Drug Screen. Data for the rad52 strain (AID 147);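 further: 0% = growth of vehicle-treated control cultures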; settings: S. cerevisiae rad52 mutant growth inhibition, hits give high values
Summary of the method: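 Vehicle-treated cultures served as the reference for growth inhibition of compound-exposed yeast bearing a DNA repair mutation.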

[11] = NCI Yeast Anticancer Drug Screen. Data for the wt1 strain (AID 149);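 further: 0% = growth of vehicle-treated wt1 cultures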; settings: S. cerevisiae wt1 strain (SPY 50644) growth inhibition, hits give high values
Summary of the method: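 The wt1 strain was treated with compounds, and growth was compared with vehicle-treated cultures to give inhibition.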

[12] = NCI Yeast Anticancer Drug Screen. Data for the rad50EPP+ strain (AID 151);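 further: 0% = growth of vehicle-treated control cultures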; settings: S. cerevisiae rad50 mutant strain, hits give high values
Summary of the method: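 In this screen, rad50EPP+ yeast were exposed to compounds. Growth inhibition was scored against vehicle-treated controls.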

[13] = NCI Yeast Anticancer Drug Screen. Data for the rad50 strain (AID 155);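 further: 0% = growth of vehicle-only cultures of the same strain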; settings: S. cerevisiae rad50 strain growth inhibition, hits give high values
Summary of the method: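 Cells are treated with compound, grown, and their growth is then scored against vehicle-only cultures of the same repair-deficient yeast strain.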

[14] = NCI Yeast Anticancer Drug Screen. Data for the mec2-1 strain (AID 157); settings: S. cerevisiae mec2-1 strain, hits give high values
Summary of the method: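 Vehicle-treated cultures served as reference for growth inhibition of compound-exposed mec2-1 yeast.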

[15] = NCI Yeast Anticancer Drug Screen. Data for the rad14 strain (AID 159);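 further: 0% = growth of vehicle-treated control cultures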; settings: S. cerevisiae rad14 strain growth inhibition, hits give high values
Summary of the method: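 Readout: yeast growth inhibition, referenced to vehicle-only cultures. Strain bears a defined alteration in DNA damage repair.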

[16] = at 5.0 µM (retest, dose inferred, filed as 0.5)
[17] = at 50.0 µM (retest, dose inferred, filed as 5.0)

c1ccc2c(c1)sc1nc3ccncc3nc12
growth inhibition ([1]; at 50.0 µM): 3.7% | growth inhibition ([2]; at 1.2 µM): 2% | growth inhibition ([2]; at 3.7 µM): 5% | growth inhibition ([2]; at 11.0 µM): 4% | growth inhibition ([2]; at 33.0 µM): 4% | growth inhibition ([2]; at 100.0 µM): 7% | growth inhibition [3, 16]: -50% | growth inhibition [3, 17]: -8% | growth inhibition ([3]; at 50.0 µM): 9.05% | growth inhibition ([4]; at 1.2 µM): 10% | growth inhibition ([4]; at 3.7 µM): 3% | growth inhibition [4, 16]: -51% | growth inhibition ([4]; at 11.0 µM): 8% | growth inhibition ([4]; at 33.0 µM): 11% | growth inhibition [4, 17]: 1% | growth inhibition ([4]; at 50.0 µM): 6.1% | growth inhibition ([4]; at 100.0 µM): 20% | growth inhibition ([5]; at 1.2 µM): 13% | growth inhibition ([5]; at 3.7 µM): 12% | growth inhibition ([5]; at 11.0 µM): 17% | growth inhibition ([5]; at 33.0 µM): 17% | growth inhibition ([5]; at 100.0 µM): 29% | growth inhibition ([6]; at 1.2 µM): -5% | growth inhibition ([6]; at 3.7 µM): -1% | growth inhibition ([6]; at 11.0 µM): 1% | growth inhibition ([6]; at 33.0 µM): 8% | growth inhibition ([6]; at 100.0 µM): 12% | growth inhibition ([7]; at 1.2 µM): -5% | growth inhibition ([7]; at 3.7 µM): -8% | growth inhibition ([7]; at 11.0 µM): 3% | growth inhibition ([7]; at 33.0 µM): 9% | growth inhibition ([7]; at 100.0 µM): 13% | growth inhibition [8, 16]: -110% | growth inhibition [8, 17]: -30% | growth inhibition ([8]; at 50.0 µM): 32.7% | growth inhibition ([9]; at 1.2 µM): 0% | growth inhibition ([9]; at 3.7 µM): -3% | growth inhibition ([9]; at 11.0 µM): 1% | growth inhibition ([9]; at 33.0 µM): 10% | growth inhibition ([9]; at 100.0 µM): 22%

O=[N+]([O-])C(=C(Sc1ccccc1)Sc1ccccc1)C(Cl)=C(Cl)Cl
growth inhibition ([10]; at 1.2 µM): 14% | growth inhibition ([10]; at 3.7 µM): 30% | growth inhibition ([10]; at 11.0 µM): 45% | growth inhibition ([10]; at 33.0 µM): 56% | growth inhibition ([10]; at 100.0 µM): 59% | growth inhibition ([11]; at 1.2 µM): 3% | growth inhibition ([11]; at 3.7 µM): 13% | growth inhibition ([11]; at 11.0 µM): 25% | growth inhibition ([11]; at 33.0 µM): 36% | growth inhibition ([11]; at 100.0 µM): 41% | growth inhibition ([12]; at 1.2 µM): 9% | growth inhibition ([12]; at 3.7 µM): 20% | growth inhibition ([12]; at 11.0 µM): 36% | growth inhibition ([12]; at 33.0 µM): 49% | growth inhibition ([12]; at 100.0 µM): 48% | growth inhibition ([13]; at 1.2 µM): 4% | growth inhibition ([13]; at 3.7 µM): 8% | growth inhibition [13, 16]: 5% | growth inhibition ([13]; at 11.0 µM): 23% | growth inhibition ([13]; at 33.0 µM): 46% | growth inhibition [13, 17]: 53% | growth inhibition ([13]; at 50.0 µM): 19.6% | growth inhibition ([13]; at 100.0 µM): 50% | growth inhibition ([14]; at 1.2 µM): 12% | growth inhibition ([14]; at 3.7 µM): 26% | growth inhibition [14, 16]: 22% | growth inhibition ([14]; at 11.0 µM): 37% | growth inhibition ([14]; at 33.0 µM): 46% | growth inhibition [14, 17]: 26% | growth inhibition ([14]; at 50.0 µM): 46.5% | growth inhibition ([14]; at 100.0 µM): 46% | growth inhibition ([15]; at 1.2 µM): 4% | growth inhibition ([15]; at 3.7 µM): 7% | growth inhibition ([15]; at 11.0 µM): 19% | growth inhibition ([15]; at 33.0 µM): 27% | growth inhibition ([15]; at 100.0 µM): 28% | growth inhibition [1, 16]: 2% | growth inhibition [1, 17]: 53% | growth inhibition ([1]; at 50.0 µM): 62.6% | growth inhibition ([2]; at 1.2 µM): 4% | growth inhibition ([2]; at 3.7 µM): 16% | growth inhibition ([2]; at 11.0 µM): 26% | growth inhibition ([2]; at 33.0 µM): 37% | growth inhibition ([2]; at 100.0 µM): 32% | growth inhibition [3, 16]: 44% | growth inhibition [3, 17]: 33% | growth inhibition ([3]; at 50.0 µM): 32.8% | growth inhibition ([4]; at 1.2 µM): 6% | growth inhibition ([4]; at 3.7 µM): 18% | growth inhibition [4, 16]: -1% | growth inhibition ([4]; at 11.0 µM): 33% | growth inhibition ([4]; at 33.0 µM): 45% | growth inhibition [4, 17]: 59% | growth inhibition ([4]; at 50.0 µM): 60.2% | growth inhibition ([4]; at 100.0 µM): 50% | growth inhibition ([5]; at 1.2 µM): 1% | growth inhibition ([5]; at 3.7 µM): 15% | growth inhibition ([5]; at 11.0 µM): 39% | growth inhibition ([5]; at 33.0 µM): 59% | growth inhibition ([5]; at 100.0 µM): 73% (active) | growth inhibition ([6]; at 1.2 µM): 8% | growth inhibition ([6]; at 3.7 µM): 19% | growth inhibition ([6]; at 11.0 µM): 40% | growth inhibition ([6]; at 33.0 µM): 60% | growth inhibition ([6]; at 100.0 µM): 74% (active) | growth inhibition ([7]; at 1.2 µM): 13% | growth inhibition ([7]; at 3.7 µM): 24% | growth inhibition ([7]; at 11.0 µM): 58% | growth inhibition ([7]; at 33.0 µM): 76% (active) | growth inhibition ([7]; at 100.0 µM): 78% (active) | growth inhibition [8, 16]: 12% | growth inhibition [8, 17]: 71% (active) | growth inhibition ([8]; at 50.0 µM): 59.5% | growth inhibition ([9]; at 1.2 µM): 15% | growth inhibition ([9]; at 3.7 µM): 43% | growth inhibition ([9]; at 11.0 µM): 66% | growth inhibition ([9]; at 33.0 µM): 76% (active) | growth inhibition ([9]; at 100.0 µM): 74% (active)
